Experimental data: PubChem BioAssay AID687001 (Broad Institute, 2013)
Potency and affinity values are given separately. Active and inactive are the calls of the source.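 The calls were made as follows: active = signal-lowering compounds whose fitted half-maximal concentration is at or below twice the top tested dose in every run; inconclusive = runs disagree, flat 30 to 70% inhibition, or poor curve fit; inactive = the rest.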

Target: Protein S100-A4 (Homo sapiens) (UniProt P26447)
Experiment: human S100A4 peptide interaction inhibition curves – biochemical, fluorescence polarization, cherry-picked hits, dose response (AID 687001)
Conditions: FP, S100A4/TAMRA-myosin IIA peptide binding; series mostly up to 11 µM

Chain of Protein S100-A4 (Homo sapiens) (P26447 whole entry, looked up): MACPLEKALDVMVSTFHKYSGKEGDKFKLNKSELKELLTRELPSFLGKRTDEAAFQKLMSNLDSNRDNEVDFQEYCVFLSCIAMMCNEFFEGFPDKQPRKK

outcome, inactive:
CC(=O)Nc1ccc2nsnc2c1
CC(OC(=O)C1=COCCO1)C(=O)Nc1ncc(Cl)cc1Cl (centres undefined)
O=C(C[C@H]1C=C[C@H](NC(=O)CCN2CCCCC2)[C@H](CO)O1)Nc1nccs1
COc1cccc(NC(=O)N[C@@H]2C=C[C@@H](CC(=O)N3CCN(C)CC3)O[C@@H]2CO)c1
COCCn1c(SCC(=O)Nc2ccc(NC(C)=O)cc2)nc2ccccc2c1=O
C[C@@H]1CN([C@@H](C)CO)C(=O)c2cccc(NC(=O)Nc3cccc4ccccc34)c2O[C@H]1CN(C)C(=O)Nc1ccccc1
CCC1CN(C(=O)N2CCC(C(=O)NCCc3ccc(OC)c(OC)c3)CC2)c2ccccc2O1 (centres undefined)
C[C@@H]1CN([C@@H](C)CO)S(=O)(=O)c2ccc(-c3cccc(C#N)c3)cc2O[C@@H]1CN(C)C(=O)c1ccc(F)cc1
Cc1cc(=O)oc2c3c(cc(OCC(=O)NCC(=O)N[C@H](C(=O)O)C(C)C)c12)OC(C)(C)CC3
C=C1CCN([C@@H](Cc2ccccc2)C(=O)NC2CCN(Cc3ccccc3)CC2)S(=O)(=O)c2ccccc21
CN(C(=O)COC(=O)/C=C/c1ccc2c(c1)OCO2)c1c(N)n(Cc2ccccc2)c(=O)[nH]c1=O
C[C@@H]1CN([C@@H](C)CO)C(=O)c2cccc(N(C)C)c2O[C@@H]1CN(C)C(=O)Nc1cccc2ccccc12
S=C(NCCCc1cnc[nH]1)NCCCN(Cc1ccc(Cl)cc1)c1ccc(Br)cn1
Cc1ccc(-c2ccc(=O)n(Cc3ccc(F)cc3)n2)cc1
Cc1ccc(S(=O)(=O)NCCC(=O)NCC(=O)Nc2c(C)cccc2C)cc1C
CO[C@H]1CC[C@H]2CCN(C)C(=O)[C@@H](C)[C@H](OC)CN(C)C(=O)c3cc(C#N)ccc3OC[C@H]1O2
CCC(=O)N[C@@H]1CC[C@H](CCNC(=O)Nc2ccc(C(F)(F)F)cc2)O[C@H]1CO
CC(=O)Nc1ccc(Nc2nnc(-c3ccc(C)c(S(N)(=O)=O)c3)c3ccccc23)cc1
CN1c2ccc(C#Cc3cccnc3)cc2[C@@H]2[C@@H](CCN2S(=O)(=O)c2ccccc2F)[C@@H]1CO
Cc1ccccc1S(=O)(=O)N1C[C@H](O)COC[C@@H]2O[C@@H](CC(=O)NCc3ccccc3Cl)CC[C@H]21
C[C@H](CO)N1C[C@H](C)[C@@H](CN(C)S(=O)(=O)c2cccs2)OCCCC[C@H](C)Oc2ccc(NS(C)(=O)=O)cc2C1=O
CCOc1cc(/C=C2\CCCc3c2nc2ccccc2c3C(=O)O)ccc1OC
C[C@@H]1CN([C@@H](C)CO)C(=O)Cc2cc(NC(=O)CCN3CCOCC3)ccc2O[C@@H]1CN(C)C
C[C@H]1CN([C@@H](C)CO)C(=O)c2cc(-c3cccc(C#N)c3)cnc2O[C@@H]1CN(C)Cc1cccnc1
CCCN1C[C@H](C)[C@H](OC)CN(C)C(=O)c2cc(NC(=O)NC3CCCCC3)ccc2OC[C@@H]1C
Cc1[nH][nH]c(=O)c1C(c1cc(Br)ccc1O)c1c(C)[nH][nH]c1=O
CO[C@H]1CN(C)C(=O)c2cc(NC(=O)Nc3ccc4c(c3)OCO4)ccc2OC[C@@H](C)NC[C@@H]1C
C[C@@H]1CN([C@H](C)CO)C(=O)c2cc(C#CC3CC3)cnc2O[C@@H]1CN(C)S(C)(=O)=O
CN1c2ccc(-c3ccccc3)cc2[C@@H]2[C@@H](CCN2C(=O)c2cccc(F)c2)[C@@H]1CO
COc1ccc(C)cc1NC(=O)CN1CCN(c2ccccn2)CC1
COC(=O)C[C@H]1CC[C@@H](NC(=O)Nc2cccc(OC)c2)[C@@H](CO)O1
CCN(CC)c1ccc(S(=O)(=O)N2CCOCC2)cc1NC(=O)COC(=O)/C=C/c1ccccc1
COC(=O)c1sccc1NC(=O)Nc1ccc(C)c(C)c1
CC(C)CC#Cc1ccc([C@H]2[C@H]3CN(C(=O)Cc4cccnc4)CC(=O)N3[C@H]2CO)cc1
CCCNC(=O)c1ccc2c(c1)nc(C)n2-c1cccc(C)c1
CCC1(CC)NC(=O)N(CC(=O)Nc2ccc(C)cc2C)C1=O
COc1ccccc1CN1[C@H](CO)[C@H]2c3ccccc3N(C(=O)c3cccnc3)C[C@H]21
C[C@H]1CN([C@@H](C)CO)C(=O)c2cc(NC(=O)CCCCCC(=O)Nc3ccccc3N)ccc2O[C@H]1CN(C)S(=O)(=O)c1cccs1
CCN1CCN(CCNC(=O)c2cc(Cl)c(NC(=O)C3=C(C)OCCS3)cc2OC)CC1
